# Results: PubChem BioAssay
# Activity calls are given as the source filed them.
# Tests used:
# [1] = system: Plasmodium falciparum Sir2 (PF13_0152, Sir2A); test: pfSir2 binders on small-molecule microarrays, primary screen, biochemical, small-molecule microarray, 635 nm fluorescence (AID 1098); conditions: small-molecule microarray binding, fluorescence 635 nm; higher = more signal;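 further: score merges spot fluorescence intensity with its signal-to-noise ratio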
# [2] = small-molecule microarray binders of probe aDKK1, primary screen, biochemical, biotinylated probe, 635/667 nm fluorescence (AID 1099); conditions: higher = more signal;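 further: score merges 667nm spot fluorescence with signal to noise across triplicate slides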
# [3] = small-molecule microarray binders of probe aCHRDL2, primary screen, biochemical, biotinylated probe, 635/667 nm fluorescence (AID 1100); conditions: higher = more signal
# [4] = splicing luciferase reporter signal modulators, primary screen, spliceosome inhibition project, cell-based, HEK293, splice +/- reporter (AID 1101); conditions: luminescence, 24 h, higher = more signal, called active from +8 up or from −8 down;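 further: HEK293 cells carrying a splicing-competent luciferase reporter gene; test concentration not given here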
# [5] = biological target: Fibroblast growth factor 10 (Homo sapiens) (UniProt O15520); test: FGF10 binders on small-molecule microarrays, primary screen, biochemical, small-molecule microarray, 635 nm fluorescence (AID 1102); conditions: FGF10 binding, fluorescence 635 nm, higher = more signal
# Fibroblast growth factor 10 (Homo sapiens), sequence (O15520 whole entry, looked up): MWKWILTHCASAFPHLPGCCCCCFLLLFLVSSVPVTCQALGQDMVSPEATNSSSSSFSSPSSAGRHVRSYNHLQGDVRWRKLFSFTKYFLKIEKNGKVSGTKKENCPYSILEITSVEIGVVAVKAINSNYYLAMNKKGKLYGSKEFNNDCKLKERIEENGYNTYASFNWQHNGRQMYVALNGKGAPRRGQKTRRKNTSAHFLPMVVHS
# [6] = system: glycogen synthase kinase-3 (GSK3A per assay name; protocol says GSK3B); test: GSK3 binders on small-molecule microarrays, primary screen, biochemical, small-molecule microarray, 635 nm fluorescence, GSK3A (AID 1103); conditions: small-molecule microarray binding, fluorescence 635 nm; higher = more signal; further: the record names both GSK3A and GSK3B
# [7] = biological target: Epidermal growth factor receptor (Homo sapiens) (UniProt P00533); test: EGFR binders on small-molecule microarrays, primary screen, biochemical, small-molecule microarray, 635 nm fluorescence (AID 1104); conditions: EGFR binding, higher = more signal;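 further: score merges 667 nm emission intensity with spot signal to noise over triplicate slides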
# Epidermal growth factor receptor (Homo sapiens), sequence (P00533 whole entry, looked up): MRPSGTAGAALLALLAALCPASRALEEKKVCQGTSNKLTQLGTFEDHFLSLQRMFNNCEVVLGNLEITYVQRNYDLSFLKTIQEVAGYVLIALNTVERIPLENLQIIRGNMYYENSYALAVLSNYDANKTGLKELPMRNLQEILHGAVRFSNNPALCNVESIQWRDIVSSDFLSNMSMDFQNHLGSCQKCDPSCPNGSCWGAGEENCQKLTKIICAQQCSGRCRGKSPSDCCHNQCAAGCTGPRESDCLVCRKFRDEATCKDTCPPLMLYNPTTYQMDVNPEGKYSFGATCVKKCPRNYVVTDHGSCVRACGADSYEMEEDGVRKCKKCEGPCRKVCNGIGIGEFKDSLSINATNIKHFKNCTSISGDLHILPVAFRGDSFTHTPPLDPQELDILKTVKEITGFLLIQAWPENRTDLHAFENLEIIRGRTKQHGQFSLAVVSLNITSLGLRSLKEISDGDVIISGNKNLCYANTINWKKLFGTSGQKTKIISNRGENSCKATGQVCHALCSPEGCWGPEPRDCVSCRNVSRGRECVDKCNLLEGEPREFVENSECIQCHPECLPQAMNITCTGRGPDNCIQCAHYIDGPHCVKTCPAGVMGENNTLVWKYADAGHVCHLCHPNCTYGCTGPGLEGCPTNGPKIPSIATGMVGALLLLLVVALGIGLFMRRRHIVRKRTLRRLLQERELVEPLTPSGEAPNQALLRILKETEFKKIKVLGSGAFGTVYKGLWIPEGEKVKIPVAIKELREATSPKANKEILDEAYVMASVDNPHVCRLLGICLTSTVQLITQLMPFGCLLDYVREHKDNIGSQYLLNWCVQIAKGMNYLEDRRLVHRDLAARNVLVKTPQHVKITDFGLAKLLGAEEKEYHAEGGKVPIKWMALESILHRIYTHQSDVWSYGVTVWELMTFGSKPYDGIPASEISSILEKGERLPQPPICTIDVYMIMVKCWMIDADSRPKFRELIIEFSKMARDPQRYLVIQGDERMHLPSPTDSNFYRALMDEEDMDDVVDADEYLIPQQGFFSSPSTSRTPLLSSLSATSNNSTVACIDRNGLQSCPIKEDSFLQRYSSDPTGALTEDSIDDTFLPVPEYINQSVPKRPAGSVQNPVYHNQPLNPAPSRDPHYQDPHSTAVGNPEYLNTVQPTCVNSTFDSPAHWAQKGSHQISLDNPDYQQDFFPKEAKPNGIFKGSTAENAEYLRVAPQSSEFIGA
# [8] = biological target: Follistatin-related protein 3 (Homo sapiens) (UniProt O95633); test: FSTL3 binders on small-molecule microarrays, primary screen, biochemical, small-molecule microarray, 635 nm fluorescence (AID 1105); conditions: FSTL3 binding, higher = more signal;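 further: score merges emission near 667 nm and signal to noise per printed spot across three slides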
# Follistatin-related protein 3 (Homo sapiens), sequence (O95633 whole entry, looked up): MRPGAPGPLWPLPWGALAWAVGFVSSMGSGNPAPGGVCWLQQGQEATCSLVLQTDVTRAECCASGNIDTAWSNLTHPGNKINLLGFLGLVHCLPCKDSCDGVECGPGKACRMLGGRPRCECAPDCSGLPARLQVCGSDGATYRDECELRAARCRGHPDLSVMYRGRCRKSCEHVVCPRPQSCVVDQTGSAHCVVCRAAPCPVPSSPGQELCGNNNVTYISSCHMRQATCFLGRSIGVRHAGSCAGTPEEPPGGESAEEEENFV
# [9] = biological target: Dickkopf-related protein 1 (Homo sapiens) (UniProt O94907); test: DKK1 binders on small-molecule microarrays, primary screen, biochemical, small-molecule microarray, 635 nm fluorescence scan (AID 1106); conditions: DKK1 binding, higher = more signal;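 further: score merges emission near 667 nm with signal to noise over three replicate slides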
# Dickkopf-related protein 1 (Homo sapiens), sequence (O94907 whole entry, looked up): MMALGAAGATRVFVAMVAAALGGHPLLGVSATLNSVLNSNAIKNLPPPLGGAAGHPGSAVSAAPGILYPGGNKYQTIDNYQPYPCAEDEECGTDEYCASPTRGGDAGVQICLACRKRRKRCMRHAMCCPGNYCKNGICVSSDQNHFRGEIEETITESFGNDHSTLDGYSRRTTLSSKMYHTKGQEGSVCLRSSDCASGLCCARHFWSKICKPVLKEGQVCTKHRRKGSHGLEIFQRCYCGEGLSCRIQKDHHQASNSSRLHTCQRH
# [10] = system: Inhibin beta A chain (activin A); test: INHBA (activin A) binders on microarrays, primary screen, biochemical, small-molecule microarray, 635 nm fluorescence scan (AID 1107); conditions: small-molecule microarray binding, higher = more signal;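 further: mouse activin A protein probed at 4.33 µg/mL on printed slides; score merges bound-protein fluorescence near 667 nm with spot signal-to-noise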
# [11] = system: Human papillomavirus type 1a protein E7 (residues 44-93); test: HPV1a E7 fragment binders on microarrays, primary screen, biochemical, small-molecule microarray, residues 44-93, 635 nm fluorescence (AID 1108); conditions: small-molecule microarray binding, fluorescence 635 nm; higher = more signal;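 further: E7 fragment applied at 1 µg/mL in TBST for 1 h at 4 C; score combines spot fluorescence with its signal to noise ratio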
# [12] = modulators of HCV replicon luciferase signal, primary screen, HCV replication inhibitor project, Huh7 cells, luciferase reporter (AID 1109); conditions: 48 h, higher = more signal;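 further: huh7 hepatoma cells harbouring a luciferase neomycin HCV replicon reporter; luciferase luminescence as measure of HCV replicon replication; test concentration not given here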
# [13] = biological target: Left-right determination factor 2 (Homo sapiens) (UniProt O00292); test: LEFTY2 binders on small-molecule microarrays, primary screen, biochemical, small-molecule microarray, 635 nm fluorescence scan (AID 1110); conditions: LEFTY2 binding, higher = more signal
# Left-right determination factor 2 (Homo sapiens), sequence (O00292 whole entry, looked up): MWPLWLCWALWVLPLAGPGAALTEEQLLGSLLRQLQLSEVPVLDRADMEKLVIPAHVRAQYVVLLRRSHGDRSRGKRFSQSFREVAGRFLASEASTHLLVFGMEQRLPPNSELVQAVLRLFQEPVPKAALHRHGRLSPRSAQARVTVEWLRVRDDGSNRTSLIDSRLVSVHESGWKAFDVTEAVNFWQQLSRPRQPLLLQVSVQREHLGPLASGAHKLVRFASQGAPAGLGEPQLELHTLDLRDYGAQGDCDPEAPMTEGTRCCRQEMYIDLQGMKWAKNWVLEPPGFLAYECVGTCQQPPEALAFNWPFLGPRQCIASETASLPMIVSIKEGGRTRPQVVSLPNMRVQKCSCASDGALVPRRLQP
# [14] = biological target: Calmodulin-1 (Homo sapiens) (UniProt P0DP23); test: CALM1 binders on microarrays, EGTA buffer, profiling panel, biochemical, small-molecule microarray, Cy5-labelled CALM1 (AID 1111); conditions: Cy5-CALM1 binding fluorescence, higher = more signal;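 further: labelled calmodulin applied in Tris saline Tween buffer holding calcium plus EGTA and DTT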
# [15] = biological target: Calmodulin-1 (Homo sapiens) (UniProt P0DP23); test: calcium-bound CALM1 binders on microarrays, profiling panel, artefact control for SMM control-protein annotation, biochemical, small-molecule microarray, Cy5-labelled CALM1, plus calcium (AID 1112); conditions: Cy5-CALM1 binding fluorescence, higher = more signal;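 further: score merges spot fluorescence with signal to noise from triplicate slides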
# [16] = small-molecule microarray binders of probe aWnt5a, primary screen, biochemical, biotinylated probe, 635/667 nm fluorescence (AID 1113); conditions: higher = more signal;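 further: score merges 667 nm fluorescence intensity with signal-to-noise per printed feature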
# [17] = small-molecule microarray binders of probe aShh, primary screen, biochemical, biotinylated probe, 635/667 nm fluorescence (AID 1114); conditions: higher = more signal;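 further: probe is biotin-labelled aShh protein from a stem cell growth factor screen; measures binding of labelled protein to compounds printed on the slide; score merges feature fluorescence at 667 nm with signal-to-noise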
# [18] = small-molecule microarray binders of probe aNog, primary screen, biochemical, biotinylated probe, 635/667 nm fluorescence (AID 1115); conditions: higher = more signal;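 further: probe is biotinylated aNog protein used at 0.15 µg/mL for 1 h at 4 C; z-score combines 667 nm fluorescence of each spot with its signal to noise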
# [19] = biological target: Torsin-1A-interacting protein 1 (Homo sapiens) (UniProt Q5JTV8); test: LAP1 binders from COS7 cell lysate, primary screen, small-molecule microarray, 635/667 nm fluorescence (AID 1116); conditions: COS7-hLAP1 lysate binding, 635 nm fluorescence, higher = more signal
# Torsin-1A-interacting protein 1 (Homo sapiens), sequence (Q5JTV8 whole entry, looked up): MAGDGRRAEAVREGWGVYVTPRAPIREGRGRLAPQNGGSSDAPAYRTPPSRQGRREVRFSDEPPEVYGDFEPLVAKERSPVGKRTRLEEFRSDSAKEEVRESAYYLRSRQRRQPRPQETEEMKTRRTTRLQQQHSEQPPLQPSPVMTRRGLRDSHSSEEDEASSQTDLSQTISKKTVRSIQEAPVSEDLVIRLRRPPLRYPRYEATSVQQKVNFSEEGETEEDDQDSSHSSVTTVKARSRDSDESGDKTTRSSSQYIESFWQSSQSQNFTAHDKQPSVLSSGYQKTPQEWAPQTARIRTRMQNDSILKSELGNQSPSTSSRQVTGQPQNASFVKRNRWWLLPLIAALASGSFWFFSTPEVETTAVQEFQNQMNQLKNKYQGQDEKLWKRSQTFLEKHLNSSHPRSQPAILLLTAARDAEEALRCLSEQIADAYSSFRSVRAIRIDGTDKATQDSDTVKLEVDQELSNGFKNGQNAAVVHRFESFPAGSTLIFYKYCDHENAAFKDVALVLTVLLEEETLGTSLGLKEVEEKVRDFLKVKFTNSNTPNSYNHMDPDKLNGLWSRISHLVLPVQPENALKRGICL
# [20] = biological target: Alpha-bungarotoxin (Bungarus multicinctus) (UniProt P60615); test: alpha-bungarotoxin binders on microarray, profiling panel, artefact control for SMM control protein annotation, biochemical, small-molecule microarray, Alexa647 label, 635/667 nm fluorescence (AID 1117); conditions: alpha-BTX-A647 binding fluorescence, higher = more signal
# Alpha-bungarotoxin (Bungarus multicinctus), sequence (P60615 whole entry, looked up): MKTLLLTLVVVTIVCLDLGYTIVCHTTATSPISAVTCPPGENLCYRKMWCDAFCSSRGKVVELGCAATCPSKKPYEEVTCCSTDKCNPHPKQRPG
Structure (SMILES),composite z-score [1],composite z-score [2],composite z-score [3],z-score [4],composite z-score [5],composite z-score [6],composite z-score [7],composite z-score [8],composite z-score [9],composite z-score [10],composite z-score [11],z-score [12],composite z-score [13],composite z-score [14],composite z-score [15],composite z-score [16],composite z-score [17],composite z-score [18],composite z-score [19],composite z-score [20]
COc1cc(CO)cc(I)c1O[C@H]1C=C(C(=O)NCCO)C[C@@H](NC2CCCCCC2)[C@@H]1O,0.515,-0.168,-0.675,-0.51 (inactive),1.38,1.16,0.44,1.29,0.772,0.0403,1.15,-4.13,0.867,0.475,-0.572,-0.129,-0.0769,-0.0345,0.484,0.0323
C=CCOC(=O)[C@@H]1[C@H]2C(=O)O[C@H](c3ccccc3)[C@H](c3ccccc3)N2[C@H](c2ccc(OCCOC(=O)[C@H]3C[C@H]4C(=O)NCC(=O)N4[C@H]3c3cccc(OCCO)c3)cc2)[C@@]12C(=O)Nc1ccc(I)cc12,1.53,0.512,0.494,0.789 (inactive),0.742,1.36,0.725,1.23,1.11,0.118,0.534,-0.582,0.553,1.33,0.0237,-0.0327,0.147,-0.381,1.61,1.39
NCCCCCCNC(=O)[C@@H]1C[C@@H]2C(=O)N3CCC[C@H]3C(=O)N2[C@@H]1c1cccc(OCCO)c1,1.23,0.0549,0.798,-1.42 (inactive),0.752,0.851,0.405,1.04,1.2,1.01,-0.0954,0.116,0.738,0.263,-0.334,-0.0286,-0.0035,-0.366,0.572,1.01
C=CCN1C(=O)[C@@]2(O[C@@H](CCn3cc([C@H](O)c4ccccc4)nn3)[C@H]([Si](C)(C)c3ccc(OC)cc3)[C@H]2C)c2cc(N3C(=O)c4cccc5cccc3c45)ccc21,0.0764,-0.236,0.401,-0.447 (inactive),-0.859,-1.37,-1.04,-1.06,-1.12,-0.893,-0.18,-3.74,-0.898,0.178,0.872,-0.178,-0.138,0.205,-0.236,-0.0541
CC(C)=CCCC=C(C)C(O)C1C=CC2C(=O)N(c3ccccc3)C(=O)C2N1Nc1ccc(C#N)cc1 (stereo not given),0.669,0.473,0.722,-0.403 (inactive),0.569,1.3,0.411,1.29,0.0902,1.16,1.4,-1.96,-0.111,1.46,-0.175,-0.0459,-0.0769,-0.468,0.217,0.82
COC(=O)[C@@]1(Cc2ccc(OC)cc2)[C@H]2c3cc(C(=O)N4CCCC4)n(CCn4cc([N+](=O)[O-])nc4C)c3C[C@H]2CN1C(=O)c1ccccc1,1.2,2.46,1.33,0.167 (inactive),0.981,0.456,0.661,0.354,0.559,1.13,0.0832,-0.432,0.277,2.72,1.21,1.19,2.51,3.12,1.98,0.299
N#Cc1ccc(C(O)C2C=CC3C(=O)NC(=O)C3N2Nc2ccc(Cl)cc2Cl)cc1 (stereo not given),1.42,0.558,1.13,1.9 (inactive),0.599,-0.344,0.0129,-0.124,-0.577,1.03,0.544,-0.436,-0.535,1.69,0.635,0.0438,0.296,0.732,2.08,0.531
C=CCC(OC(C)=O)[C@@H]1[C@@H](N(Cc2cc3ccccc3o2)C(=O)Cc2ccc(OC)cc2)c2cc(OCCCO)ccc2N1C(=O)c1ccc2ccccc2n1 (stereo not given in full),0.0682,0.0671,0.393,-0.536 (inactive),0.116,0.0115,0.357,0.367,0.0467,1.42,-0.329,-0.814,0.0809,-0.154,-0.292,0.0573,-0.0362,-0.0381,0.461,1.08
COCCCN1C(=O)[C@@]2(c3ccc([N+](=O)[O-])cc3)CC(=O)N(CC34CC5CC(CC(C5)C3)C4)[C@@H]2c2ccc(CO)cc21,1.47,-0.183,-0.0705,-0.515 (inactive),0.329,0.541,-0.557,0.458,-0.104,0.405,0.372,-0.445,-0.407,-0.226,-0.406,-0.096,-0.291,-0.461,-0.507,0.241
CCOC(=O)C1=CC[C@@H](c2ccc(OC)cc2)N(S(=O)(=O)c2ccc(C)cc2)[C@H]1c1ccc(C)cc1,0.71,0.528,0.836,-0.0291 (inactive),0.642,1.07,-0.0102,0.887,-0.346,0.588,1.33,-0.12,-0.0746,0.783,0.894,0.0509,0.216,-0.201,0.467,0.611
O=C1[C@H]2C=C(I)[C@H](C[C@@H]2c2ccccc2)[C@@]12CO2,-0.506,-0.322,-0.197,0.523 (inactive),0.0211,-0.326,0.384,-0.461,0.485,1.15,-0.0983,-3.6,0.208,-0.68,-0.661,-0.0977,-0.117,-0.172,0.126,0.0292
